Source: PubChem BioAssay AID651710 (Broad Institute, 2012)
“And” between values parts separate entries of the source, which are not always exact repeats. Identical values can stand only once. Out of some 360,000 compounds screened, about 1,600 (0.44%) were called active.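 How the source made its calls: active means every replicate showing at least 50% inhibition; inconclusive means mean inhibition at least 50% but not in every replicate; inactive means the rest.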 The sample as a whole holds a higher share of actives than the screen did. More than one record can exist for a structure, and the calls need not agree.

biological target: DNA repair protein RAD52 homolog (Homo sapiens) (UniProt P43351); experiment: blockers of RAD52 strand annealing activity – biochemical, FRET, single point, set 2, primary screen (AID 651710); settings: recombinant RAD52 DNA annealing, FRET fluorescence; at 18.7 µM; stronger effect = higher value
Sequence (P43351 whole entry, looked up): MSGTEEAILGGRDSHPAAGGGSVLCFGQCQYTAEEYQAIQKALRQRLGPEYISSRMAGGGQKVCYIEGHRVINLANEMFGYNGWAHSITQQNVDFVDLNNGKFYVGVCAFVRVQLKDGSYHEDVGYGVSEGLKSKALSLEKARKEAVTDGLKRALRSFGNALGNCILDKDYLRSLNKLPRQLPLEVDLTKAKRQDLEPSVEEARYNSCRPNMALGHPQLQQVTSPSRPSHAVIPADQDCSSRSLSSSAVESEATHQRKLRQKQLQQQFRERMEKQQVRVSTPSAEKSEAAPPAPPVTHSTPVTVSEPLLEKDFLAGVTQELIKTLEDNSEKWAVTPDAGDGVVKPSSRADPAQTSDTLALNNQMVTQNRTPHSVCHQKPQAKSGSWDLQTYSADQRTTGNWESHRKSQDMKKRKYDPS

| SMILES | inhibition |
| --- | --- |
| C[C@@H]1CN([C@@H](C)CO)C(=O)c2cc(-c3cccnc3)cnc2O[C@H]1CN(C)Cc1ccc(-c2ccccc2)cc1 | 20.1% (inactive) |
| C[C@H]1CN([C@@H](C)CO)C(=O)Cc2cc(NC(=O)CCCN(C)C)ccc2O[C@@H]1CN(C)Cc1ccc(-c2ccccc2)cc1 | 48.7% (inactive) |
| Clc1ccc2nc(-c3ccccc3)nc(C(Cl)Cl)c2c1 | -10.7% (inactive) |
| C[C@H](CO)N1C[C@H](C)[C@H](CN(C)S(=O)(=O)c2cn(C)cn2)Oc2c(NC(=O)c3ccc(-c4nccs4)cc3)cccc2C1=O | 7.43% (inactive) |
| CO[C@H]1CN(C)C(=O)c2cc(NC(=O)Nc3ccccc3F)ccc2OC[C@H](C)N(C)C[C@H]1C | 4.64% (inactive) |
| COCC(=O)Nc1ccc2c(c1)OC[C@H](C)N(Cc1ccccc1OC)C[C@@H](C)[C@@H](OC)CN(C)C2=O | 5.08% (inactive) |
| C[C@@H]1CCCCO[C@H](CN(C)Cc2ccccc2)[C@@H](C)CN([C@H](C)CO)C(=O)c2cc(NS(=O)(=O)c3ccc(Cl)cc3)ccc2O1 | 35.2% (inactive) and -9.61% (inactive) |
| CCN1CCN(CCNC(=O)c2ccc(/C=C3/Sc4ccccc4N(Cc4cccc(C)c4)C3=O)cc2)CC1 | 51.6% (active) |
| O=C(C[C@@H]1C[C@@H]2c3cc(NC(=O)Nc4ccccc4F)ccc3O[C@@H]2[C@H](CO)O1)NCCc1ccccc1 | 2.98% (inactive) |
| C[C@@H]1CN([C@H](C)CO)C(=O)Cc2cc(NC(=O)CCCN(C)C)ccc2O[C@@H]1CN(C)Cc1ccc(Oc2ccccc2)cc1 | 54.4% (inactive) |
| O=C1CN(S(=O)(=O)c2ccccc2)C[C@H]2[C@H](c3ccc(C4=CCCC4)cc3)[C@@H](CO)N12 | -19.1% (inactive) |
| CC(C)[C@@H](C)/C=C/[C@@H](C)[C@H]1CC[C@@H]2[C@]1(C)CCC1[C@]23C=C[C@]2(C[C@@H](O)CC[C@]12C)N(c1ccc([N+](=O)[O-])cn1)O3 (some centres not stated) | 73.5% (active) |
| C[C@@H]1CCCCO[C@H](CN(C)Cc2ccccc2)[C@H](C)CN([C@@H](C)CO)C(=O)c2cc(NS(=O)(=O)c3ccccc3)ccc2O1 | 7.51% (inactive) |
| CC(C)NC(=O)Nc1ccc2c(c1)CC(=O)N([C@H](C)CO)C[C@H](C)[C@@H](CN(C)C(=O)Nc1ccc(F)cc1)O2 | 16.5% (inactive) |
| C[C@H]1CN([C@@H](C)CO)C(=O)CCCn2nncc2CO[C@@H]1CN(C)C(=O)Nc1ccc(N2CCN(C)CC2)cc1 | 60.1% (active) and 24.7% (inactive) |
| C[C@H](CO)N1C[C@H](C)[C@@H](CN(C)Cc2ccc(Cl)c(Cl)c2)Oc2ccc(NS(=O)(=O)c3ccccc3)cc2C1=O | -11.9% (inactive) |
| CC(=O)Nc1cc(-c2ccc(N3CCN(C)CC3)cc2)cn2c(-c3cccc(C(=O)N(C)C)c3)cnc12 | 79.7% (active) |
| CCCN(C)C[C@H]1Oc2cc(C#CC3CCCC3)ccc2S(=O)(=O)N([C@H](C)CO)C[C@@H]1C | -63.3% (inactive) |
| CN(CC1CCCO1)S(=O)(=O)c1ccc(C(=O)Nc2ccc([N+](=O)[O-])cc2)cc1 (configuration not stated) | -8.13% (inactive) |
| CN1CCN(CCCNC(=O)c2ccc(/C=C3\Oc4ccccc4N(Cc4ccc(Cl)cc4)C3=O)cc2)CC1 | 94.8% (active) |
| COc1ccccc1C#Cc1ccc([C@H]2[C@H](CO)N3CCCCN(C(=O)C4CCC4)C[C@@H]23)cc1 | -21.5% (inactive) |

| SMILES | inhibition |
| --- | --- |
| Cc1c(CCOC(=O)c2cc([N+](=O)[O-])ccc2Cl)sc[n+]1CCCCS(=O)(=O)[O-] | -6.18% (inactive) |
| Cc1ccc(-c2ccc3c(c2)O[C@H](CN(C)C(=O)Nc2ccc(C(F)(F)F)cc2)[C@@H](C)CN([C@H](C)CO)S3(=O)=O)cc1 | -8.45% (inactive) |
| C[C@H](CO)N1C[C@H](C)[C@H](CN(C)Cc2ccc(-c3ccccc3)cc2)Oc2ccc(NC(=O)Nc3ccc(F)cc3)cc2CC1=O | -6.38% (inactive) |
| Cc1cccc(-c2nc3ccc(C(=O)NCCN4CCN(C)CC4)cc3nc2-c2cccc(C)c2)c1 | 68% (active) |
| CN(C)CC#Cc1ccc([C@H]2[C@H](CO)N3CCCCN(CC4CC4)C[C@@H]23)cc1 | 65.4% (active) |
| C[C@H]1CN([C@@H](C)CO)C(=O)c2cccc(NC(=O)C3CCOCC3)c2O[C@@H]1CN(C)C(=O)Nc1cccc2ccccc12 | 6.23% (inactive) |
| O=C([C@@H]1[C@@H](CO)[C@@H]2Cn3c(ccc(-c4ccccc4)c3=O)[C@H]1N2CCC(F)(F)F)N1CCCCC1 | 9.81% (inactive) |
| O=C(C[C@H]1C=C[C@@H](NC(=O)C2CC2)[C@H](CO)O1)NCC1CC1 | 2.9% (inactive) |
| CN(C)C(=O)c1cccc(-c2ccccc2[C@@H]2[C@@H](CO)N(C(=O)C3CCCCC3)[C@H]2C#N)c1 | 6.38% (inactive) |
| COc1ccccc1S(=O)(=O)N1C[C@@H]2N[C@H](C1)C2c1ccc(-c2cccc(C)c2)cc1 (some centres not stated) | 56.8% (active) and 37.8% (inactive) |
| CN(C)C(=O)C[C@H]1CC[C@H](NC(=O)NC2CCCC2)[C@@H](CO)O1 | -3.59% (inactive) |
| CCCNC(=O)N1[C@@H]2CNC[C@H]1C2c1ccc(-c2ccccc2)cc1 (some centres not stated) | -12.3% (inactive) and 2.3% (inactive) |
| COc1ccc(NC(=S)SC)cc1OC | -5.52% (inactive) |
| C[C@H](CO)N1C[C@H](C)[C@@H](CN(C)Cc2ccc(-c3ccccc3)cc2)Oc2ccc(NC(=O)CCCN(C)C)cc2CC1=O | 94% (active) |
| COc1cccc(C(=O)Nc2ccc3c(c2)C(=O)N(C)C[C@@H](OC)[C@H](C)CN(C(=O)C2CCOCC2)[C@H](C)CO3)c1 | -0.027% (inactive) |
| O=C(NCCCN1CCOCC1)c1cn(-c2ccccc2)nc1-c1ccc(F)cc1 | -2.27% (inactive) |
| CCOC(=O)c1ccc(NC(=O)C2CC(=O)N(c3ccc4c(c3)OCCO4)C2)cc1 (configuration not stated) | -4.32% (inactive) |
| Cc1cc(C)n(-c2nnc(N3CCN(c4ccccc4)CC3)nn2)n1 | -6.3% (inactive) |
| COc1ccccc1C#Cc1cnc2c(c1)C(=O)N([C@@H](C)CO)C[C@@H](C)[C@@H](CN(C)C(=O)CN(C)C)O2 | 51.1% (active) |
| Cc1ccc2nc(CN(C)C(=O)[C@@H](Cc3ccccc3)NC(=O)[C@H]3O[C@@H](n4ccc(=O)[nH]c4=O)[C@H](O)[C@@H]3O)[nH]c2c1 | 5.6% (inactive) |
| C[C@H]1CN([C@@H](C)CO)C(=O)c2cc(NC(=O)CCC(F)(F)F)ccc2O[C@H]1CN(C)Cc1ccc(C(=O)O)cc1 | -6.5% (inactive) |

| SMILES | inhibition |
| --- | --- |
| CN(C)C(=O)C[C@@H]1C[C@@H]2c3cc(NC(=O)C4CCOCC4)ccc3O[C@@H]2[C@@H](CO)O1 | -0.675% (inactive) |
| CS(=O)(=O)N1[C@H](C(=O)NCc2ccncc2)[C@@H](CO)[C@@H]2Cn3c(ccc(C4=CCCCC4)c3=O)[C@@H]21 | -1.92% (inactive) |
| CC=Cc1ccc2n(c1=O)C[C@@H]1[C@@H](CO)[C@H](C(=O)NCCC)[C@H]2N1C(=O)C1CC1 (mixture of isomers) | 6.42% (inactive) |
| O=C(c1cnccn1)N1CC(=O)N2[C@H](C1)[C@@H](c1ccc(C#CC3CCCCC3)cc1)[C@@H]2CO | 13.7% (inactive) |
| N#Cc1ccc(-c2ccc(C3[C@H]4CNC[C@@H]3N4S(=O)(=O)c3ccccc3F)cc2)cc1 (some centres not stated) | 28.8% (inactive) |
| C[C@H](CO)N1C[C@H](C)[C@@H](CN(C)Cc2ccncc2)OCCCC[C@H](C)Oc2ccc(NS(=O)(=O)c3ccc(Cl)cc3)cc2C1=O | -15.9% (inactive) |
| O=C(C[C@H]1CC[C@H](NC(=O)c2ccc(F)cc2)[C@@H](CO)O1)NCCc1ccncc1 | 2.72% (inactive) |
| N#Cc1ccc(-c2ccc(C3[C@@H]4CN(S(=O)(=O)c5ccccc5F)C[C@H]3N4)cc2)cc1 (some centres not stated) | -15.8% (inactive) and -46.3% (inactive) |
| CC(=O)Nc1ccc(Nc2c3ccccc3nc3ccccc23)cc1 | 91.2% (active) |
| CN1CCN(C2Cc3ccc(Cl)cc3Sc3ccc(F)cc32)CC1 (configuration not stated) | 54.5% (active) |
| Cc1ccc2c(c1)C1CN(C)CCC1N2S(=O)(=O)c1ccc(Oc2ccc([N+](=O)[O-])cc2)cc1 (configuration not stated) | 57.3% (active) |
| C[C@@H]1CN([C@@H](C)CO)C(=O)c2cc(NS(=O)(=O)c3cn(C)cn3)ccc2O[C@@H](C)CCCCO[C@H]1CN(C)S(=O)(=O)c1cccs1 | 99.3% (active) |
| CN1CCN(c2nc(Nc3ccc(O)cc3)nc3ccccc23)CC1 | 72.4% (active) |
| Cc1cccc(C(=O)OC(C)CN2CCN(C)CC2)c1 (configuration not stated) | -5.75% (inactive) |
| CC(C)CC#Cc1ccc2c(c1)O[C@H](CN(C)S(=O)(=O)c1cccc(F)c1)[C@@H](C)CN([C@@H](C)CO)S2(=O)=O | 10.9% (inactive) |
| CC(C)NC(=O)N(C)C[C@H]1OCCCC[C@@H](C)Oc2ccc(NC(=O)C3CCCCC3)cc2C(=O)N([C@H](C)CO)C[C@H]1C | -14% (inactive) |
| CC(=O)c1cccc(-c2cnc3c(NC=O)cc(-c4cccc(C(=O)N(C)C)c4)cn23)c1 | -0.741% (inactive) |
| Fc1ccc(-c2ccc(NCCN3CCOCC3)nn2)cc1 | -7.71% (inactive) |
| C[C@@H]1CN([C@@H](C)CO)C(=O)c2cc(NC(=O)Nc3ccccc3)ccc2O[C@@H]1CN(C)Cc1ccccc1 | 8.18% (inactive) |
| CS(=O)(=O)N1CC2(C1)[C@H](c1ccccc1)[C@H](CO)N2Cc1ccc(F)cc1 | -16.8% (inactive) |
| Cc1ccc2c(c1)C1CN(C)CCC1N2S(=O)(=O)c1cccc(F)c1 (configuration not stated) | -19.1% (inactive) |

| SMILES | inhibition |
| --- | --- |
| CCN(CC)CCNC(=O)c1ccc(NC(=O)c2c(F)cccc2Cl)cc1 | -8.76% (inactive) |
| O=C(c1ccccc1)N1CCN(c2cc(-c3ccccc3)nc3cc(-c4cccc(Cl)c4)nn23)CC1 | -9.17% (inactive) |
| COc1ccc(NC(=O)Nc2cccc3c2O[C@H](CN(C)C(=O)Nc2ccc(F)cc2)[C@@H](C)CN([C@@H](C)CO)C3=O)cc1 | -2.48% (inactive) |
| COc1ccc2sc(N(CCCN(C)C)C(=O)c3ccc(S(=O)(=O)N(C)C4CCCCC4)cc3)nc2c1 | 62.7% (active) |
| Cc1ccccc1S(=O)(=O)NCC[C@@H]1CC[C@@H](NS(=O)(=O)c2ccccc2C)[C@@H](CO)O1 | -0.528% (inactive) |
| Cc1ccc(S(=O)(=O)N2C[C@H](O)COC[C@@H]3O[C@@H](CC(=O)NCC4CCCCC4)CC[C@H]32)cc1 | 37.6% (inactive) |
| C[C@@H]1CCCCO[C@H](CN(C)Cc2ccccc2)[C@H](C)CN([C@H](C)CO)C(=O)c2cc(NS(=O)(=O)c3ccc(Cl)cc3)ccc2O1 | 53.1% (active) |
| N#Cc1ccc(-c2ccc([C@@H]3[C@@H](CO)N4C(=O)CNC[C@H]34)cc2)cc1 | 14.7% (inactive) |
| CN1CCC[C@@H]1CCO[C@](C)(c1ccccc1)c1ccc(Cl)cc1 | 27.4% (inactive) |
| C[C@H](CO)N1C[C@H](C)[C@H](CN(C)Cc2ccc(C(F)(F)F)cc2)OCCCC[C@H](C)Oc2ccc(NS(=O)(=O)c3ccc(Cl)cc3)cc2C1=O | 5.56% (inactive) |
| Cn1cnc(S(=O)(=O)N2CCCCN3[C@H](CO)[C@@H](c4ccc(-c5ccc(F)cc5)cc4)[C@@H]3C2)c1 | -27.5% (inactive) |
| Cn1ccc(=Nc2ccc(NC(=O)c3ccc(N=c4ccn(C)c5ccc([N+](=O)[O-])cc45)cc3)cc2)cc1 | 94.9% (active) |
| CCN(CC)C(=O)CC(c1ccc2c(c1)OCO2)c1c(OC)cc(OC)c2c(-c3ccccc3)cc(=O)oc12 (configuration not stated) | -104% (inactive) |
| C[C@H]1CN([C@@H](C)CO)C(=O)Cc2cc(NS(=O)(=O)c3ccc(Cl)cc3)ccc2O[C@@H]1CN(C)S(=O)(=O)c1ccccc1 | 0.925% (inactive) |
| C=CCNC(=O)[C@H]1[C@@H]2C(=O)O[C@@H](c3ccccc3)[C@@H](c3ccccc3)N2[C@@H](c2ccccc2OCCO)[C@]12C(=O)N(C(=O)OCCOC)c1ccc(C#Cc3ccc(OC)cc3)cc12 | -0.136% (inactive) |
| Cc1cc(N2CCOCC2)nc2ccc(NC(=S)N3CCN(Cc4ccccc4)CC3)cc12 | -21.2% (inactive) |
| CO[C@@H]1CN(C)C(=O)c2cc(NC(=O)Nc3ccc4c(c3)OCO4)ccc2OC[C@@H](C)NC[C@@H]1C | -75.6% (inactive) |
| COc1ccc(-c2ccc3c(c2)[C@@H]2[C@@H](CCN2C(=O)NC2CCCC2)[C@@H](CO)N3C)cc1 | -19% (inactive) |
| COc1ccccc1C(=O)Nc1ccc2c(c1)C(=O)N(C)C[C@@H](OC)[C@@H](C)CN(CC1CC1)[C@@H](C)CO2 | 14.3% (inactive) |
